Assay results reported in PubChem BioAssay AID434927 (Sanford-Burnham Center for Chemical Genomics, 2010).
A number with no mark means an inactive call. The source made the active and inactive calls.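 How the source made its calls: active means inhibition above about 23% in any of six single-dose repeats (limit read from the data); inactive means the rest.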

molecular target: Intestinal-type alkaline phosphatase (Homo sapiens) (UniProt P09923); assay: human IAP inhibitors, confirmation, biochemical, luminescence, single concentration, uHTS hits (AID 434927); conditions: purified human IAP, CDP-Star luminescence, 30 min; at 8.3 µM; hits give high values;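 further: plate controls were DMSO wells with enzyme for no effect and wells lacking enzyme for full effect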
Sequence (P09923 whole entry, looked up): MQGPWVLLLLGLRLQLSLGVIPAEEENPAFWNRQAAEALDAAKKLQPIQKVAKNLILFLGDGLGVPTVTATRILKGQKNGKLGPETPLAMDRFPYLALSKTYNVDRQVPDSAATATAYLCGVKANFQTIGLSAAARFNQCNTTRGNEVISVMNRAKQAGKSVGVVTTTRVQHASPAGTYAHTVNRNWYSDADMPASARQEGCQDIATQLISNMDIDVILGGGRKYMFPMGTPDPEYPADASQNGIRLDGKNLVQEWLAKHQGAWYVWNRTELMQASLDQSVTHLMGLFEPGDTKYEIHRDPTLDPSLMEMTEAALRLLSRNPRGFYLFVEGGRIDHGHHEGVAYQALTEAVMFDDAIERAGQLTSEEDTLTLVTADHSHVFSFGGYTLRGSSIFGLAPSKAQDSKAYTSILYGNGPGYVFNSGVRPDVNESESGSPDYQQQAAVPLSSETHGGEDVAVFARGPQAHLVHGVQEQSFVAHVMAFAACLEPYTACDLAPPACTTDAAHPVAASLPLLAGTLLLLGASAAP

| SMILES | inhibition |
| --- | --- |
| COc1cccc(-c2nc(CS(=O)(=O)CC(=O)Nc3cc(OC)ccc3OC)c(C)o2)c1 | 31.5% (active) |
| O=C(/C=C/c1ccccc1O)c1ccco1 | -104% |
| NC(CO)C(=O)NNCc1ccc(O)c(O)c1O (centres undefined) | -60.9% |
| COc1cccc(/C=N/Nc2nn3cnnc3c3ccccc23)c1O | 40.4% (active) |
| CN(Cc1ccccc1)C(=O)Nc1ccc(Cl)cc1 | -58.7% |
| CCOc1ccc(/C=N/NC(=O)c2[nH]ncc2Br)c(O)c1 | -294% |
| O=C(NC1CCCCCC1)c1ccc(-n2cnnc2)cc1 | -58.8% |
| COc1ccc(OC)c(NC(=O)c2cc(-c3cc(C)ccc3O)n[nH]2)c1 | -41.7% |
| N#Cc1c(-c2ccccc2)nc(N2CCOCC2)[nH]c1=O | 27.5% (active) |
| Cc1ccc(NC(=O)c2ccncc2)cc1[N+](=O)[O-] | 53.7% (active) |
| c1ccc(-c2nnc(CN3CCC4(CC3)OCCO4)o2)cc1 | 29.7% (active) |
| CC(=O)CCc1ccc(Oc2nc(-c3cccnc3)nc3ccccc23)cc1 | 42% (active) |
| N#CCN1C(=S)N=C(Nc2cccc(Cl)c2)C12CCCCC2 | -55.5% |
| COc1cc(Cl)ccc1OCc1cc(C(=O)N2CCCCCCC2)no1 | 34.5% (active) |
| O=C(O)C1OC(Oc2c(-c3ccc(O)c(O)c3)oc3cc(O)cc(O)c3c2=O)C(O)C(O)C1O (centres undefined) | 32.1% (active) |
| CCOCCCNC(=O)CCC(=O)NNc1nc2ccccc2c2nc(-c3ccccc3)nn12 | 48.4% (active) |
| Cc1cc(OCC(=O)Nc2ncn[nH]2)ccc1Cl | -87% |

| SMILES | inhibition |
| --- | --- |
| Cc1cccn2c(=O)c3cc(C(=O)NC4CCCC4)c(=N)n(C4CCCCC4)c3nc12 | -122% |
| CC1=NN(c2nc3ccccc3[nH]2)C(=O)/C1=C/N(C)C | -57% |
| O=C(COc1ccc(Br)cc1)NCCCn1ccnc1 | 50.5% (active) |
| COc1ccc(CCN2C(=O)c3ccncc3C2=O)cc1OC | 67.1% (active) |
| CCCn1c(/C=C/c2ccccc2)nc2ccccc21 | 36.8% (active) |
| CC(C)(C)NC(=O)C(=O)NNC(=O)COc1ccccc1 | 39% (active) |
| CCCOCC(O)CC(CC)C(=O)NNC(=S)Nc1ccccc1 (centres undefined) | -138% |
| O=C(CCN1CCN(Cc2ccccc2)CC1)NNC(=O)Nc1cccc(C(F)(F)F)c1 | -0.057% |
| O=C(NN1C(=O)/C(=C/c2ccc(O)c([N+](=O)[O-])c2)SC1=S)c1ccccc1Cl | 38.9% (active) |
| Cc1ccc(O)c(-c2cc(C(=O)NCc3ccc4c(c3)OCO4)[nH]n2)c1 | 19.7% (active) |
| O=c1cc(-c2ccccc2)[nH]n1-c1nc2ccccc2[nH]1 | -58.4% |
| Cc1c(C(=O)N/N=C/c2c(O)ccc3ccccc23)nnn1-c1nonc1N | -86.1% |
| O=c1c2ccccc2nc(N/N=C/c2c(O)ccc3ccccc23)n1O | -53.7% |
| CCC(C)(C)C1CCc2[nH]nc(C(=O)N/N=C(\C)c3ccco3)c2C1 (centres undefined) | 62.7% (active) |
| Cc1cc(C)n(C(=O)C23CC4CC(CC(C4)C2)C3)n1 | -126% |
| COc1ccc(CN2CCC(n3nccc3NC(=O)CCCc3ccccc3)CC2)cc1C | -127% |
| COc1ccc(C=C2C(=O)c3ccccc3C2=O)cc1O | 56.2% (active) |
